Cycloheximide cs: counter-screen hit for Shiga toxin inhibitors, cycloheximide; max response, %; cell reporter, cycloheximide protein synthesis inhibition counterscreen; 300,000 tested, 12% active; AID 2314; in the data active means max response mostly above about 13%, no sharp cut-off; inactive means mostly below about 14%; further: read at 38.3 µM for the half of the compounds with a filed dose; 0% is about no effect
NS1 function inh: influenza NS1 inhibition | Potency, µM (series often up to 46.1 µM), inactives show top-dose activity, positive = more growth | 270,000 tested, 0.4% active; further: potency means the concentration at half of the fitted maximal effect; actives are rising curves; nearly all actives have a fitted effect of over 50% in size
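Growth recovery, yeast-based: influenza A NS1 expressed in S. cerevisiae causes slow growth, and suppressors are detected by OD600. The parent strain without NS1 is used as positive control.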
Shiga toxin inh: Shiga toxin inhibition | Vero cells, Shiga toxin protein synthesis inhibition reporter | inhibition, % at 38.7 µM | 290,000 tested, 9.2% active | AID 2315; in the data active means inhibition mostly above about 28%, no sharp cut-off; inactive means mostly below about 43%; further: 0% is about no effect
SARS PLpro yeast: inhibitors of SARS-CoV papain-like protease in yeast. S. cerevisiae expressing SARS-CoV PLpro, growth rescue. Potency, µM (doses to about 32.9 µM), for inactives: at the top dose activity, positive = growth rescue, hits mostly activators. 330,000 tested, 0.19% active. AID 485353; further: potency means the concentration at half of the fitted maximal effect; 0% is about no effect; nearly all actives have a fitted effect of over 55% in size
* hit, by the source's call; ? = inconclusive; . = not tested or not shown; + = active, no number. Rows were chosen to be rich in hits. Some 12% of all compounds tested hit in one or more screens of this group. Unless noted, the call rests on the fitted dose curve.

SMILES	Cycloheximide cs	NS1 function inh	Shiga toxin inh	SARS PLpro yeast
Cc1nc(NC(=O)Nc2ccc(Cl)cc2)sc1C	27*	.	41*	-1%
COC(=O)c1ccc(/C=N/NC(=O)c2ccc3nc[nH]c3c2)cc1	10	14%	-10	-11%
CC1(C)CC(=O)C(N=Nc2ccc(Br)cc2)=C(O)C1	5	1%	16	1%
Cc1ccc(C2=NS(=O)(=O)N(C)C(C(=O)Nc3ccc(F)cc3F)=C2)cc1	10	6%	16*	-7%
O=C(O)Cc1csc(Nc2cccc(Cl)c2)n1	16*	0%	47	-58%
COc1ccc2oc(=N)c(C(=O)Nc3ccccc3Cl)cc2c1	39*	?	49*	3%
Cc1cc(=S)n(-c2ccccc2)n1C	16	-1%	39*	-2%
CN(Cc1ccc(Cl)cc1)C(=O)c1ccc2ccccc2n1	-3	-10%	-8	0%
O=C(/C=C/c1ccco1)Nc1ccc(Oc2ccc(Cl)cc2)cc1	-3	-9%	0	-9%
COc1ccccc1NC(=O)c1cccnc1	-1	1%	-5	.
CCOC(=O)Nc1ccc(C(=O)Oc2ccccc2)c(O)c1	37*	-32%	104*	-11%
COc1ccc(N2C(=O)CN(Cc3ccc(OC)c(OC)c3)C2=S)cc1	-6	.	-9	-3%
CCCCNC(=O)c1ccc(SCC(=O)N(CC)CC)c([N+](=O)[O-])c1	2	.	-2	-2%
CNC(=O)/C(C#N)=C/c1c(N(Cc2ccccc2)Cc2ccccc2)nc2ccccn2c1=O	-8	-11%	-13	8%
CCOC(=O)N1CCN(C(=O)c2ccc3c(c2)sc2nc(-c4ccccc4)cn23)CC1	53*	-75%	43*	-4%
C/C(=N\NC(=O)CNC(=O)c1cccc(F)c1)c1ccc2ccccc2c1	-4	-2%	-10	0%
O=C(CSc1nnc(-c2cccc(F)c2)o1)N1CCCC1	23*	-3%	36	2%
CCOC(=O)c1c(NC(=O)COC(=O)c2ccccc2NC)sc(C(=O)N(C)C)c1C	-2	17%	-10	-2%
COc1ccccc1/C=C/c1nc2ccc(OC(C)=O)cc2c(=O)o1	-4	13%	-10	7%
O=C(N/N=C/c1ccc[nH]1)c1sc2ccccc2c1Cl	47*	-113%	146*	-18%
COc1ccc(-c2nnc(SC(C)C(=O)Nc3ccc4c(c3)OCCO4)o2)cc1 (stereo not drawn)	35*	-2%	+	-3%
CC1=CN2C(=N)/C(=C/c3ccc(C)o3)C(=O)N=C2S1	24*	-3%	53*	-37%
COc1ccc(C(=O)Cn2c(=N)n(C)c3ccccc32)cc1	60*	-1%	85*	0%
O=C(Cc1nc2ccccc2[nH]1)N/N=C/c1ccccc1	3	?	2	-3%
C/C(N)=C(/C#N)C(=O)COC(=O)c1ccccc1Cc1ccccc1	18*	.	22	-2%
SMILES	Cycloheximide cs	NS1 function inh	Shiga toxin inh	SARS PLpro yeast
O=C(Nc1ccc(N2CCOCC2)cc1)c1ccncc1	14*	0%	32*	1%
NS(=O)(=O)c1ccc(NC(=S)N2CCc3ccccc32)cc1	3	15%	-17	1%
COC(=O)N/N=C(\C)c1ccc(OC(F)F)cc1OC(F)F	-7	-4%	-5	16%
N/C(Cc1ccc(Cl)cc1Cl)=N\OC(=O)Cc1ccc(Cl)cc1	-2	-80%	14	-82%
CNS(=O)(=O)c1ccc(NC(=O)Nc2cccc(F)c2)cc1	32*	1%	86*	0%
CC(=O)N1N=C(c2ccc(C)cc2)OC1c1cccnc1 (stereo not drawn)	18	.	61*	-1%
Fc1ccc(-c2nc3nc4ccccc4nc3n2Cc2ccco2)cc1	44*	-28%	125*	-7%
COc1ccc(C(=O)OCC(=O)NC2CC2)cc1F	.	.	.	-3%
Cc1cc(C)c(S(=O)(=O)Nc2ccc(C(N)=O)cc2)c(C)c1	-4	2%	-2	0%
FC(F)(F)c1cc(C(F)(F)F)c2ccc(N/N=C/c3cccc(Cl)c3)nc2n1	2	9%	-19	3%
CCn1c(NC(=O)c2cccs2)nc2ccccc21	47*	-78%	65	-10%
CC(=O)NC1C(=O)N=C(SCC(=O)NC2CCCCC2)NC1=O (stereo not drawn)	22*	-4%	57*	8%

Bioassay records from PubChem BioAssay.
